Results published in the supplement of paper PMC10849652.
The full data set covers some 8,800 targets. This sample favours those with a hit. About 0.5% of all pairs of compound and target were hits. A number with no mark means an inactive call.

Key:
Test in all cases: log2 fold change, soluble protein after heating vs DMSO (PISA); higher = thermal stabilisation; K562 lysate, 10 uM; active = over 0.2 and 3.5 SD of the protein, either way, in both replicates (recomputed)
lapatinib = compound: CS(=O)(=O)CCNCc1ccc(-c2ccc3ncnc(Nc4ccc(OCc5cccc(F)c5)c(Cl)c4)c3c2)o1 [lapatinib]
Procedure, shortened: (§1)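 Quantification was by TMTpro 16plex LC-MS/MS with equalised channel sums, applied to the supernatant after 21,000xg for 90 min. Samples were crude K562 extract at 1 mg/mL protein in PBS pH 7.4 with 1 mM MgCl2, treated with 10 μM compound for 30 min, heated for 3 min across 48°C-58°C, pooled and brought to 0.5% NP-40 at 4°C. Values are log-two fold changes in thermal stability relative to solvent controls, from duplicates.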

pictilisib = compound: CS(=O)(=O)N1CCN(Cc2cc3nc(-c4cccc5[nH]ncc45)nc(N4CCOCC4)c3s2)CC1 [pictilisib]
Procedure, shortened: as §1

crizotinib = compound: C[C@@H](Oc1cc(-c2cnn(C3CCNCC3)c2)cnc1N)c1c(Cl)ccc(F)c1Cl [crizotinib]
Procedure, shortened: as §1

[1] = compound: C[C@H](C1=CC=C(C=C1)C(=O)NC2=C3C=CNC3=NC=C2)N
Procedure, shortened: as §1

duvelisib = compound: C[C@H](Nc1ncnc2nc[nH]c12)c1cc2cccc(Cl)c2c(=O)n1-c1ccccc1 [duvelisib]
Procedure, shortened: as §1

gandotinib = compound: Cc1cc(Nc2cc(CN3CCOCC3)c3nc(C)c(Cc4ccc(Cl)cc4F)n3n2)n[nH]1 [gandotinib]
Procedure, shortened: as §1

tozasertib = compound: Cc1cc(Nc2cc(N3CCN(C)CC3)nc(Sc3ccc(NC(=O)C4CC4)cc3)n2)n[nH]1 [tozasertib]
Procedure, shortened: as §1

doramapimod = compound: Cc1ccc(-n2nc(C(C)(C)C)cc2NC(=O)Nc2ccc(OCCN3CCOCC3)c3ccccc23)cc1 [doramapimod]
Procedure, shortened: as §1

bafetinib = compound: Cc1ccc(NC(=O)c2ccc(CN3CC[C@H](N(C)C)C3)c(C(F)(F)F)c2)cc1Nc1nccc(-c2cncnc2)n1 [bafetinib]
Procedure, shortened: as §1

[2] = compound: Cc1cccc(CC(=O)N2CCc3c2ccc(-c2cn(C)c4ncnc(N)c24)c3F)n1
Procedure, shortened: as §1

Sequence of UniProt Q9Y2V0 (Q9Y2V0 whole entry, looked up): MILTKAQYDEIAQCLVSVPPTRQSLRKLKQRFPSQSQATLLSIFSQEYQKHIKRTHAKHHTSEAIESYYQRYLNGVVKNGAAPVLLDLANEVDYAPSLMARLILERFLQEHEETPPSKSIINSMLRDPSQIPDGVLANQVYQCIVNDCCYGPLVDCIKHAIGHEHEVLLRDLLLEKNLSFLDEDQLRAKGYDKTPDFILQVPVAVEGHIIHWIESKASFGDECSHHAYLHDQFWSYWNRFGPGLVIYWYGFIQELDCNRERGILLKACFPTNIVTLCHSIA
Sequence of UniProt P15313 (P15313 whole entry, looked up): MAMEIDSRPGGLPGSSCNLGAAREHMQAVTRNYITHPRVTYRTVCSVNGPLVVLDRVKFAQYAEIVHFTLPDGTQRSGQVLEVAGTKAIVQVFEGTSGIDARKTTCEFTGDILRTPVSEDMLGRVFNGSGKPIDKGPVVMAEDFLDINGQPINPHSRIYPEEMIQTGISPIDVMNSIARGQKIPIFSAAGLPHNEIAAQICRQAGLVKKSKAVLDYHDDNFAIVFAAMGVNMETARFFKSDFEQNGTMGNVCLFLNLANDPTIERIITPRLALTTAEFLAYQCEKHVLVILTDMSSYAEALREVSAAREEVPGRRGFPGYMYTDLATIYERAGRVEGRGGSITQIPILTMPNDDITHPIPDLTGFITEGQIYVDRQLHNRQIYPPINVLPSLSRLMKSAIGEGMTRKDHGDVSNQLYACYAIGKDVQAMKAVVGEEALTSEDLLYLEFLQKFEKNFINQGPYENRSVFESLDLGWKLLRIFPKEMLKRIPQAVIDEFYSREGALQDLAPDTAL
Sequence of UniProt Q8TDI0 (Q8TDI0 whole entry, looked up): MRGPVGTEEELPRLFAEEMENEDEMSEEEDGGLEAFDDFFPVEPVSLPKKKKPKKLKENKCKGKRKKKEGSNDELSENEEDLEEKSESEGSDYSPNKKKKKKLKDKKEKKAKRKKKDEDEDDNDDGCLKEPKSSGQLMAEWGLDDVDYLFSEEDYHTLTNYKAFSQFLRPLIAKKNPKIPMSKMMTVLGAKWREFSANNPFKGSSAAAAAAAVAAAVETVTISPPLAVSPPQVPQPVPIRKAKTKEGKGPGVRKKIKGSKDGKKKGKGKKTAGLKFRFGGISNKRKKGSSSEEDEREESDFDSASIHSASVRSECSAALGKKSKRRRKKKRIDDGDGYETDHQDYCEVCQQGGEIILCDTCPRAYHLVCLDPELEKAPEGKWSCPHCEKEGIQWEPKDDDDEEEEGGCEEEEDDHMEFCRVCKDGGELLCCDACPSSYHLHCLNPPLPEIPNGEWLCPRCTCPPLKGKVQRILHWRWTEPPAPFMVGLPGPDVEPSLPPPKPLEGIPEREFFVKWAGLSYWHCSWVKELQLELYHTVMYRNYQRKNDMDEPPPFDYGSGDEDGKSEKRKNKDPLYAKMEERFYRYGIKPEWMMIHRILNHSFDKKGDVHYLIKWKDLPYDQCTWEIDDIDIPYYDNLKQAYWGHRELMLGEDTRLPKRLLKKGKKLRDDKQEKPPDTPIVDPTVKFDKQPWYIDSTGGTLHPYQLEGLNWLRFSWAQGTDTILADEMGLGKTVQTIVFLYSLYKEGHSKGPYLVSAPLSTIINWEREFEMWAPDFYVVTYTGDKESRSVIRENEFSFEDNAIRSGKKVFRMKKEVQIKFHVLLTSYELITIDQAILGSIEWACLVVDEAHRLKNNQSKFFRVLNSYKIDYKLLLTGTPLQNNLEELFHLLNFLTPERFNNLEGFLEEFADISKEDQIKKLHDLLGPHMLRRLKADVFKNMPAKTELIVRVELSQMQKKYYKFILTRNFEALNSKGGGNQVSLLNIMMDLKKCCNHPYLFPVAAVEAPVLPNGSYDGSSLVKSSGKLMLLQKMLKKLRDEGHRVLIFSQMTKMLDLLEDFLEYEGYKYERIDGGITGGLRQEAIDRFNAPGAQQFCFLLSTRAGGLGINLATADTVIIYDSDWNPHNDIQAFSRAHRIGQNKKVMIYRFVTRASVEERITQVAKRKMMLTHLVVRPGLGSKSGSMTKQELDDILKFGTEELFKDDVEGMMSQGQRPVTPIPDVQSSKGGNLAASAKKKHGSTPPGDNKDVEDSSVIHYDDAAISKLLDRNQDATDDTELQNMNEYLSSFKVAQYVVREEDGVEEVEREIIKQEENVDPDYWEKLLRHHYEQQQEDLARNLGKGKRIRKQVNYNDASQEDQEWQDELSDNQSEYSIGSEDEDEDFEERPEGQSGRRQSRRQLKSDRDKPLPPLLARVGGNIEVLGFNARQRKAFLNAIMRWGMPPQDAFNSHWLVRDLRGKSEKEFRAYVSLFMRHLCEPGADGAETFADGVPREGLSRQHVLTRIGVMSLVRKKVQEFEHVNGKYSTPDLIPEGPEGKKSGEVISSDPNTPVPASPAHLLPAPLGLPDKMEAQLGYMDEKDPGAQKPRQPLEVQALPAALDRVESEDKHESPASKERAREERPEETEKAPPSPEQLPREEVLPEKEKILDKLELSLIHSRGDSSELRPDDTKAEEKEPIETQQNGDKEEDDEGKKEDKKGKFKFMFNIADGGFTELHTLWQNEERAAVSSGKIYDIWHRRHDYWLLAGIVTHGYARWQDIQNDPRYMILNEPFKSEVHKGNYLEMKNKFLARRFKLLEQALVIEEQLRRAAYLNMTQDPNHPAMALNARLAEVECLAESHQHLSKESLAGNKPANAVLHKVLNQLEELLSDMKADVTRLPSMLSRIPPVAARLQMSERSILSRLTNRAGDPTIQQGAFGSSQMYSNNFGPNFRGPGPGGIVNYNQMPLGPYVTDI
Sequence of UniProt P16152 (P16152 whole entry, looked up): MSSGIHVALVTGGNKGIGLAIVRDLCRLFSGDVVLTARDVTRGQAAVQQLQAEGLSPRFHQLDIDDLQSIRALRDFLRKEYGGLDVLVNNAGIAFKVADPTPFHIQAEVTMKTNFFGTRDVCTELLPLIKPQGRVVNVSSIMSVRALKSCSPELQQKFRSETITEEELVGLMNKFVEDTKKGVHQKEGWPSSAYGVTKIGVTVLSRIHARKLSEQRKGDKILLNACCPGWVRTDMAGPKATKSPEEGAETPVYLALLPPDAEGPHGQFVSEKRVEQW
Sequence of UniProt Q96B23 (Q96B23 whole entry, looked up): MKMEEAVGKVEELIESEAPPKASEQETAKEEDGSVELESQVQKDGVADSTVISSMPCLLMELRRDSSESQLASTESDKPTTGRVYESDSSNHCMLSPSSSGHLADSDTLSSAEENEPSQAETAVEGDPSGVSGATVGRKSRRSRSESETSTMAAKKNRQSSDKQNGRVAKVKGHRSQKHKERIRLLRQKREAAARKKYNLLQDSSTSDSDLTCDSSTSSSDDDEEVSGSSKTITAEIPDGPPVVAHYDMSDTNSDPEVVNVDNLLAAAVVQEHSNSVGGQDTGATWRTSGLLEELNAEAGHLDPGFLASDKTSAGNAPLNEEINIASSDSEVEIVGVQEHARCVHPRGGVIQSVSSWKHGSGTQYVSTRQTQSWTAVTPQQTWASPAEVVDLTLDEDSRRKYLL
Sequence of UniProt Q9NW68 (Q9NW68 whole entry, looked up): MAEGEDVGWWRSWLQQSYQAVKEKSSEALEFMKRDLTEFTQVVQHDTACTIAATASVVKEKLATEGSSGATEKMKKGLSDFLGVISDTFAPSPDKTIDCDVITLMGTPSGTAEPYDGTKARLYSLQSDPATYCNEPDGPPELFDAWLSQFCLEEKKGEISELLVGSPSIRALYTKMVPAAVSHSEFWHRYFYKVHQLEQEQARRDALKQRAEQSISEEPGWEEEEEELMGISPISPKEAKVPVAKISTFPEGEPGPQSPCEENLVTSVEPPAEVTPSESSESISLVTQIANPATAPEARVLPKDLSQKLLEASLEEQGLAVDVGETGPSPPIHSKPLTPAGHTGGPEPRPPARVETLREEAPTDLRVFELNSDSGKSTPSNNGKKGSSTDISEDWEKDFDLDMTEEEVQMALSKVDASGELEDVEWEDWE
Sequence of UniProt P21127 (P21127 whole entry, looked up): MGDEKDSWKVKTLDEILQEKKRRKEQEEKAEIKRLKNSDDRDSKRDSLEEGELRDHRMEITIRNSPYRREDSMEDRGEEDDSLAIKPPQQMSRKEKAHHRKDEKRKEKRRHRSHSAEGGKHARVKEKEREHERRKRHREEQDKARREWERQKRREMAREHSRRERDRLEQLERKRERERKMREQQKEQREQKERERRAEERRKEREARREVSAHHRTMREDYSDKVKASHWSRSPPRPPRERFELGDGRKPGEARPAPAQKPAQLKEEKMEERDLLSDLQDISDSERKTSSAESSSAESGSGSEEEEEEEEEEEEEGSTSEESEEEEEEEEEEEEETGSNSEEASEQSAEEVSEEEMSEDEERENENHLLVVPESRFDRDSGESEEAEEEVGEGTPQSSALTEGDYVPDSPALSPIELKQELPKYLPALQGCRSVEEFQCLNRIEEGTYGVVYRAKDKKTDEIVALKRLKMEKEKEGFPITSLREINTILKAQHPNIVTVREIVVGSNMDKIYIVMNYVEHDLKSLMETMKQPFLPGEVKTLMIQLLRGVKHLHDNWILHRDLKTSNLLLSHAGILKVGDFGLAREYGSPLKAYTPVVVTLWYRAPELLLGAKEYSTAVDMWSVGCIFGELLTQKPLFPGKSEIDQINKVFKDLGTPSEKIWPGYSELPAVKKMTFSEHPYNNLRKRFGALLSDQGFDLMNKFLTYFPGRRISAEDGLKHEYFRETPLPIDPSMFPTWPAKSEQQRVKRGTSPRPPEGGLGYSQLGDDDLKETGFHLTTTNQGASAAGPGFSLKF
Sequence of UniProt Q9UEE9 (Q9UEE9 whole entry, looked up): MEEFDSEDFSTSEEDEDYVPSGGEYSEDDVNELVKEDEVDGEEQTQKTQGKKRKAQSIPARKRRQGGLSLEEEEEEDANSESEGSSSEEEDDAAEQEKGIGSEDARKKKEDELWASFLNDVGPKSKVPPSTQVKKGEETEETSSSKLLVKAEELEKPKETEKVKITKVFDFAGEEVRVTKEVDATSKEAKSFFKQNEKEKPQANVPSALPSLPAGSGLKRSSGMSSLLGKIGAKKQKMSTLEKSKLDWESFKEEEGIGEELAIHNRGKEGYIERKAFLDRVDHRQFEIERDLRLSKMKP

Target	log2 fold change (lapatinib)	log2 fold change (pictilisib)	log2 fold change (crizotinib)	log2 fold change [1]	log2 fold change (duvelisib)	log2 fold change (gandotinib)	log2 fold change (tozasertib)	log2 fold change (doramapimod)	log2 fold change (bafetinib)	log2 fold change [2]
CES2 isoform 4 (UniProt O00748)	0.027	0.32	0.079	-0.003	0.021	0.016	0	0.015	0.154	0.036
CHCHD1 (UniProt Q96BP2)	0.025	0.001	-0.069	1.33 (active)	0.052	-0.314	-0.016	0.039	0.003	-0.35 (active)
BSDC1 (UniProt Q9NW68)	0.088	-0.055	0.012	-0.052	0.016	0.312 (active)	-0.005	0.098	-0.012	0.019
CDK13 (UniProt Q14004)	-0.077	0.108	0.08	0.025	-0.006	-0.1	0.027	0.002	0.101	-0.046
CALM2 (UniProt P0DP24)	-0.038	-0.128	0.027	-0.252	0.086	0.068	0.025	-0.064	-0.171	0.187
CDK11B (UniProt P21127)	-0.017	-0.006	0.461 (active)	-0.012	0	0.399 (active)	0.02	0.031	-0.042	0.007
CCAR2 (UniProt G3V119)	-0.12									
CDK9 isoform 2 (UniProt P50750)	-0.103	0.034	0.067	0.066	-0.026	0.074	-0.108	-0.02	-0.125	-0.056
BUD23 isoform 3 (UniProt O43709)	0.052	-0.017	0.07	-0.305 (active)	0.025	0.136	-0.073	-0.035	-0.088	0.152
C18orf32 (UniProt Q8TCD1)	-0.012	0.041	-0.07	-0.093	-0.203	0.001	-0.011	-0.01	-0.04	0.047
BLM (UniProt P54132)	-0.007	-0.068	-0.003	0.192	0.018	-0.267 (active)	0.057	0.018	-0.049	-0.251
ATRIP (UniProt Q8WXE1)	-0.046	0.187	0.012	-0.034	-0.016	-0.056	0.097	0.001	-0.035	0.006
CHCHD7 isoform 4 (UniProt Q9BUK0)	0.079	0.06	-0.052	-0.382 (active)	-0.01	0.266	-0.077	0.026	-0.001	0.187
CELF2 isoform 3 (UniProt O95319)	0.039	0.032	0.072	0.104	-0.001	-0.052	0.017	-0.579 (active)	-0.042	-0.124
BNIP3 (UniProt Q12983)	-0.031	0.049	-0.054	-0.371 (active)	-0.166	0.107	-0.046	-0.016	0.023	0.14
AURKAIP1 (UniProt Q9NWT8)	-0.001	0.051	0.021	-0.017	0.012	-0.03	0.028	-0.039	-0.029	-0.04

Target	log2 fold change (lapatinib)	log2 fold change (pictilisib)	log2 fold change (crizotinib)	log2 fold change [1]	log2 fold change (duvelisib)	log2 fold change (gandotinib)	log2 fold change (tozasertib)	log2 fold change (doramapimod)	log2 fold change (bafetinib)	log2 fold change [2]
C8orf37 (UniProt Q96NL8)	-0.095	0.006	0.043	-0.559 (active)	0.046	-0.06	0.006	0.043	0.09	0.238
CCT6A (UniProt P40227)	-0.01	0.008	0.026	0.009	-0.004	-0.018	-0.012	-0.013	0.013	-0.028
CASP3 (UniProt P42574)	0.013	-0.021	0.001	0.249 (active)	0.007	-0.084	-0.016	0.005	0.107	-0.089
CBR1 (UniProt P16152)	0.023	-0.027	0.043	-0.082	-0.037	0.001	0.003	-0.044	0.034	0.032
CDC45 isoform 3 (UniProt O75419)	-0.036	-0.014	-0.009	0.023	-0.007	-0.079	0	-0.002	-0.077	-0.018
CAPN15 (UniProt O75808)	0.063	-0.046	-0.047	0.004	-0.022	-0.033	0.042	0.106	-0.003	-0.01
ATP6V1B1 (UniProt P15313)	-0.028	-0.028	-0.035	-0.232	-0.001	0.099	0	0.042	-0.044	0.129
C18orf25 (UniProt Q96B23)	0.017	-0.003	-0.049	0.022	-0.046	0.019	-0.029	0.019	-0.023	-0.098
BRD4 (UniProt O60885)	0.044	0.015	-0.03	-0.06	0.013	0.019	-0.031	0.016	-0.024	-0.006
CAMKK2 (UniProt Q96RR4)	-0.018	0.006	0.108	0.023	0.058	0.257 (active)	-0.055	0.031	0.018	-0.056
C15orf41 (UniProt Q9Y2V0)	-0.078	0.007	-0.033	0.03	0.059	0.002	0.102	-0.035	0.009	-0.017
CD63 (UniProt P08962)	0.006	-0.256	0.036	-0.415 (active)	0.025	0.209	0.013	0.077	-0.08	0.074
CFDP1 (UniProt Q9UEE9)	-0.018	0.008	-0.052	-0.288 (active)	0.006	0.066	-0.032	0.041	0.07	0.091
ATR (UniProt Q13535)	-0.036	0.408 (active)	-0.1	-0.158	0.032	0.117	0.044	0.068	-0.033	0.161
CHD5 (UniProt Q8TDI0)	0.028	0.007	-0.03	0	-0.056	0.001	-0.074	0.034	-0.042	-0.002
